For 17 compounds, Potency results are on record in PubChem BioAssay (NCATS).

The source made the active and inactive calls.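 The calls were made as follows: active = compounds whose dose series gives a full or clear partial fitted curve of increased nuclear translocation; inconclusive = weak partial curve or effect only at the top dose; inactive = no dose-dependent translocation response.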 Some results are limits rather than exact numbers.
Potency is read from the fitted curve at half-maximal effect.

Sequence of Glucocorticoid receptor (Homo sapiens) (P04150 whole entry, looked up): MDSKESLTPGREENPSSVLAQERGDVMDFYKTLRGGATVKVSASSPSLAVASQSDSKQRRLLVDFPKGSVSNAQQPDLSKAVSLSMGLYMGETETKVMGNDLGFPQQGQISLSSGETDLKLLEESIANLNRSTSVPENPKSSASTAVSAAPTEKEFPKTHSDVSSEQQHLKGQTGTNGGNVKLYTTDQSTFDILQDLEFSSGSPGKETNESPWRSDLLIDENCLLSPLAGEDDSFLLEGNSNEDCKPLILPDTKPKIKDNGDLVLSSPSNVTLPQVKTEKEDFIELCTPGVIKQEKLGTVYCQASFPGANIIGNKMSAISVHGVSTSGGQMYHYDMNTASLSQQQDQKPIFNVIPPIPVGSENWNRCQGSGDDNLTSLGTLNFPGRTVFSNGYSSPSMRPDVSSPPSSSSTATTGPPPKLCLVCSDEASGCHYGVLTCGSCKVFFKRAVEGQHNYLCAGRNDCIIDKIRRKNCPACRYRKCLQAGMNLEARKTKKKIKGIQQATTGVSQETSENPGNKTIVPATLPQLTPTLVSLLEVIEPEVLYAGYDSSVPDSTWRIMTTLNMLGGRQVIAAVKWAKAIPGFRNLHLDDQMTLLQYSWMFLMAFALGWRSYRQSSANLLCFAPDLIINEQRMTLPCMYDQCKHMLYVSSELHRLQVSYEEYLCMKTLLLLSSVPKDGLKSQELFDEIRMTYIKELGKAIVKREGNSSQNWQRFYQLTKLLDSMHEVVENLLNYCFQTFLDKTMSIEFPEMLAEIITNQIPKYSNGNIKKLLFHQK

The test concerns the target Glucocorticoid receptor (Homo sapiens) (UniProt P04150). As to the kind of experiment: GR-GFP Redistribution (AID 450). As to conditions: U2OS GR-GFP nuclear translocation, laser cytometry, 2 h.
Consider `Clc1ccccc1-c1nccc(-n2ccnc2)n1`, for which the Potency is > 46 µM (inactive).
The figure for `Cc1cccc(CNc2ccnc(-c3ccoc3)n2)c1` is > 46 µM (inactive).
The figure for `c1nc(NC2CCNCC2)c2cc(-c3ccc4c(c3)OCO4)ccc2n1` is > 46 µM (inactive); for `O=c1c(-c2ccccc2)nc2cnc(Oc3ccccc3)nc2n1Cc1cccs1` it is > 9.22 µM (inactive).
For the compound `COc1ccc(-n2c(=O)c(-c3cn(C)c4ccccc34)nc3cnc(OC)nc32)cc1`, the Potency was > 9.22 µM (inactive).
In the case of `CN(C)c1ncc2ncc(=O)n(CCC#N)c2n1`, the Potency is > 9.22 µM (inactive).
Next, `COc1ccccc1CNc1ncncc1-c1ccoc1`: > 46 µM (inactive).
With `COc1ncc2ncc(=O)n(Cc3cccs3)c2n1`, the Potency was > 9.22 µM (inactive).
For the compound `FC(F)(F)c1ccccc1-c1cc(N2CCNCC2)ncn1`, the Potency is > 46 µM (inactive).
Next, `CC(=O)NCCNc1nc(-c2ccccc2C(F)(F)F)nc2ccccc12`: > 46 µM (inactive); `COc1ccccc1CNc1ccnc(-c2ccoc2)n1`: > 46 µM (inactive).
Next, `Cc1ccccc1-c1cncnc1Nc1ccc(F)cc1`: > 46 µM (inactive); `CN(Cc1ccco1)c1cc(-c2ccccc2Cl)ncn1`: > 46 µM (inactive); `COc1ccc(-n2c(=O)cnc3cnc(Oc4ccccc4)nc32)cc1`: > 9.22 µM (inactive).
As to `COc1ncc2nc(-c3cccc(C#N)c3)c(=O)n(CCC#N)c2n1`, the Potency is > 9.22 µM (inactive).
The figure for `CN(Cc1ccco1)c1ncnc2ccc(-c3cccc(C#N)c3)cc12` is > 46 µM (inactive); for `c1ccc(CNc2ccnc(-c3ccoc3)n2)cc1` it is > 46 µM (inactive).
